The record followed here is PubChem BioAssay AID2158 (National Center for Advancing Translational Sciences (NCATS), 2009).

Where “and” joins values, the source holds several entries; their conditions need not be identical. Equal values may be shown once. Records with an inconclusive call do not appear. Values without a mark were called inactive. Calls of active or inactive are those of the source. Calls come from the whole dose curve; as a rule, active = well fitted inhibition curve with a large enough effect; inconclusive = small, poorly fitted or top-dose-only effect; inactive = no such curve, though single readings can be large or run the other way.
Potency is the fitted concentration of half-maximal effect.

Cruzipain (Trypanosoma cruzi), sequence (P25779 123-467 limits assumed): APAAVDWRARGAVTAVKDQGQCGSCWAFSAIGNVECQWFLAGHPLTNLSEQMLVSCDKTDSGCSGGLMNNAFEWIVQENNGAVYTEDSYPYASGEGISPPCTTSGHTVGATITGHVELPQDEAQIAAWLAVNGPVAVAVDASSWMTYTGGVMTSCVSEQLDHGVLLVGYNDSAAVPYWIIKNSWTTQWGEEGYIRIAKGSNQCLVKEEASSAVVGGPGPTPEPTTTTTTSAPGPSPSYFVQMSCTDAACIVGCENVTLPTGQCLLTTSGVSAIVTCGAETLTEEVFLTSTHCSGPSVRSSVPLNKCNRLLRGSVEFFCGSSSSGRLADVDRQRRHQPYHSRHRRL

The assay has as its target Cruzipain (Trypanosoma cruzi) (UniProt P25779). In words: Confirmation qHTS Assay for Inhibitors of Cruzain.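 For activity change, negative = inhibition: plate controls were uninhibited enzyme control for no effect and buffer wells lacking enzyme for full effect.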 Note: nearly all actives have a fitted effect of over 40% in size. The settings on record: purified cruzain, Z-FR-AMC fluorescence, 0.01% Triton. Summed up: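 Reaction progress from the 60 s rise in AMC fluorescence (ex 360, em 450 nm) after adding 2 uM Z-FR-AMC. Before this, 1.5 nM cruzain sat 15 min at room temperature with compound in pH 5.5 acetate buffer with 5 mM DTT and 0.01% Triton X-100.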
Turning to `COc1ccc(Nc2nc(C#N)nc(NC3CCCC3)n2)cc1`, the Potency was 0.447 µM (active).

For `NC(=O)C(OC(=O)CNC(=O)C1CCCCC1)c1ccccc1` (centres undefined), the Potency is 2.51 µM (active).

In the case of `COc1ccc(-c2nn3c(-c4cc(C)[nH]n4)nnc3s2)cc1`, the activity change, negative = inhibition was -13.7%.

For the compound `COc1ccc(-c2nc(C#N)c(NCCCN3CCOCC3)o2)cc1`, the activity change, negative = inhibition was -29.3%.

In the case of `CCn1cnc2c(Nc3ccc(CCC(=O)N=C(N)N)cc3)nc(C#N)nc21`, the Potency was 35.5 µM (active).

For the compound `CNC(=O)c1ccc2nc(-c3ccccc3)c(-c3ccccc3)nc2c1`, the activity change, negative = inhibition is -11.4%.

As to `CCNc1nc(C#N)nc2c1ncn2-c1cc(F)cc(F)c1`, the Potency was 0.224 µM (active).

As for `COc1cccc(Nc2nc(C#N)nc(NC3CCCC3)n2)c1`, the Potency was 0.199 µM (active).

Consider `O=C(COC(=O)CNC(=O)c1ccccc1)Nc1cc(C(F)(F)F)ccc1Cl`, for which the Potency was 11.2 µM (active).

As to `COc1ccc2[nH]c3c(NCCN4CCCCC4)ncnc3c2c1`, the Potency is 12.6 µM (active).

Regarding `CCc1ccc2[nH]c(=O)c(CN(Cc3ccccc3)Cc3nnnn3C(C)(C)C)cc2c1`, the activity change, negative = inhibition is -22.1%.

Turning to `COc1cc(OC)c(-c2nn3c(-c4cc(C)[nH]n4)nnc3s2)cc1OC`, the activity change, negative = inhibition is -21.4%.

On to `O=C(NCc1ccc2c(c1)OCO2)c1ccc2c(c1)N(Cc1cccc(Cl)c1)C(=O)c1ccccc1S2`, for which the activity change, negative = inhibition was 3.57%.

With `Cc1ccc(OCCCn2c(CCNC(=O)C3CCCCC3)nc3ccccc32)cc1`, the Potency is 0.794 µM (active).

For the compound `Cn1nc(-c2ccncc2)nc2c(=O)n(C)c(=O)nc1-2`, the Potency was 0.891 µM (active).

With `CCC(C(=O)NC1CCCCC1)n1c(SCc2ccccc2F)nc2ccncc21` (centres undefined), the Potency is 4.47 µM (active).

`Cc1ccc(NC(=O)c2ccc(-n3nncc3-c3ccccc3)cc2)cc1`: the activity change, negative = inhibition is 2.57%.

Consider `O=C(Cc1nnc(CNC(=O)c2ccccc2)s1)Nc1ccc(C(F)(F)F)cc1Cl`, for which the activity change, negative = inhibition is -3.96%.

On to `O=C(CSc1nnc(-c2ccco2)c(-c2ccco2)n1)Nc1ccccc1`, for which the Potency is 12.6 µM (active).

As to `CC(=O)Nc1ccc(/C=C/C(=O)c2ccc(-n3nncc3-c3ccccc3)cc2)cc1`, the activity change, negative = inhibition was 31.4%.

On to `CCCCNC(=O)c1ccc2nc(-c3ccco3)c(-c3ccco3)nc2c1`, for which the Potency is 7.94 µM (active).

For the compound `N#Cc1nc(Nc2cc(Cl)cc(Cl)c2)nc(NC2CCCC2)n1`, the Potency was 0.398 µM (active).

In the case of `O=C(COC(=O)CNC(=O)C1CCCCC1)Nc1cc(C(F)(F)F)ccc1Cl`, the Potency was 2.82 µM (active).

As for `NNC(=O)Cn1c(SCc2ccccc2)nc2ccccc21`, the activity change, negative = inhibition is 3.64%.

As for `O=C(Nc1ccccc1)c1ccc(-n2nncc2-c2ccccc2)cc1`, the activity change, negative = inhibition is -11.6%.

As to `CCOc1cccc(-c2nn3c(-c4cc(C)[nH]n4)nnc3s2)c1`, the activity change, negative = inhibition is -3.99%.

In the case of `O=C(COC(=O)CNC(=O)C1CCCCC1)Nc1ccccc1Cl`, the Potency was 3.98 µM (active).

With `O=C(NCCc1nc2ccccc2n1CCCOc1ccccc1Cl)C1CCCCC1`, the Potency was 1.58 µM (active).

As for `CCN(CC)c1nc(C#N)nc(N(CC)CC)n1`, the Potency is 17.8 µM (active) and 14.1 µM (active).

Take `COc1ccccc1-c1nn2c(-c3cc(C)[nH]n3)nnc2s1`: the activity change, negative = inhibition is -12.2%.

For the compound `O=C(N[C@@H](Cc1ccccc1)C(=O)CCl)OCc1ccccc1`, the Potency was 0.447 µM (active).

Consider `CCOC(=O)c1ccc(N2CSC3=C(C#N)C(c4cccs4)CC(=O)N3C2)cc1` (centres undefined), for which the activity change, negative = inhibition is -9.35%.

For `O=C(NCCc1nc2ccccc2n1CCCOc1cccc2ccccc12)C1CCCCC1`, the Potency is 2.24 µM (active).

As to `CCc1ccc2[nH]c(=O)c(CN(Cc3ccccc3)Cc3nnnn3Cc3ccccc3)cc2c1`, the activity change, negative = inhibition was -20%.

For `Cc1ccc(OCCNC(=O)CNC(=O)Cc2cccc3ccccc23)cc1`, the activity change, negative = inhibition is -1.3%.

Regarding `Cc1ccc(C)c(CN2C(=O)c3ccccc3Sc3ccc(C(=O)NCc4ccc5c(c4)OCO5)cc32)c1`, the activity change, negative = inhibition is -8.53%.

As to `Cc1ccc2[nH]c(=O)c(CN(CCCO)Cc3nnnn3Cc3ccco3)cc2c1`, the activity change, negative = inhibition was -4.63%.

On to `CCNc1nc(C#N)nc(Nc2ccccc2)n1`, for which the Potency was 0.708 µM (active).

As for `O=c1c2ccccc2sc2nc(C3CCCCC3)n(Cc3ccco3)c(=O)c12`, the Potency was 25.1 µM (active).
